This is an account of results in PubChem BioAssay AID1851 (National Center for Advancing Translational Sciences (NCATS), 2009).

What is called AC50 is the concentration giving half of the maximal activity seen.

Screen size: about 16,000 compounds; about 4,000 (25%) were called active. About 26% were inconclusive and are not listed. A selection follows. A number with no mark means an inactive call. The call rests on the fitted dose curve; in most records, active means well fitted curve in the direction sought with a large enough effect; inconclusive means small, poorly fitted or top-dose-only effect, or effect the other way; inactive means no such curve, though single readings can be large or run the other way.
On the % scale 0 is the no-effect control and ±100 the full control effect.

Sequence of Cytochrome P450 2C9 (Homo sapiens) (P11712 whole entry, looked up): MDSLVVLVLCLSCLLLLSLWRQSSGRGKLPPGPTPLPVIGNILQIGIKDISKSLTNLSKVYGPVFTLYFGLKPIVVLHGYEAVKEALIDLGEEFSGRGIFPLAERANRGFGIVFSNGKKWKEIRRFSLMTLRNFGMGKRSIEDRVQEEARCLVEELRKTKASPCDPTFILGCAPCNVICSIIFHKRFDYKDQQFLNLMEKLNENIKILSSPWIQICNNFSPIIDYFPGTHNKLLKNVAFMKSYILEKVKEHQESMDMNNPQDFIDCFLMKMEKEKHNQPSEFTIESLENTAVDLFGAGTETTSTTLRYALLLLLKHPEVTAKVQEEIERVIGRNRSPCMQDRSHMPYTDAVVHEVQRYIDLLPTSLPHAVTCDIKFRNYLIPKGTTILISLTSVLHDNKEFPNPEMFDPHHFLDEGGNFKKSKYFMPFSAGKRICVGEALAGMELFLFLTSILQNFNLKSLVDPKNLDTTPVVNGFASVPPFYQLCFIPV

This test addresses Cytochrome P450 2C9 (Homo sapiens) (UniProt P11712). The experiment in a line: Cytochrome panel assay with activity outcomes. Conditions: recombinant CYP, pro-luciferin dealkylation, luminescence, p450-cyp2c9; series mostly up to 57.1 µM; activity, negative = inhibition: at the top concentration.
As to `CC1(C)O[C@@H]2C[C@H]3[C@H]4C[C@H](F)C5=CC(=O)C=C[C@@]5(C)[C@@H]4[C@H](O)C[C@]3(C)[C@]2(C(=O)CO)O1`, the activity, negative = inhibition was -11.4% [at 25.6 µM]. Same read-out and setting: next, `COc1ccc(Cl)cc1C(=O)Nn1cnc2ccccc2c1=O`: 7.58%. For `N#Cc1ccccc1-c1ccc2ncnc(N3CCNCC3)c2c1`, the activity, negative = inhibition was 26.5% [at 2.29 µM]. Same read-out and setting: in the case of `COCCNc1ccnc(-c2ccccc2CN(C)C)n1` it was 0.0079% [at 2.29 µM]. With `CCOc1cc(/C=N/NC(=O)CNc2cccc(C)c2)ccc1OC(=O)c1ccccc1`, the AC50 was 5.01 µM (active). As for `O=C1CC(N2CCOCC2)C(=O)N1c1cccc(Cl)c1` (stereo unspecified), the “activity, negative = inhibition” value was -23.5%.

As to `Cc1ccc2c(c1)/C(=N/OC(=O)c1ccc(F)cc1)CCS2`, the “activity, negative = inhibition” value is -4.99%.

For the compound `N[C@@H](CS(=O)O)C(=O)O`, the “activity, negative = inhibition” value is -5.61%. As to `Nc1ncnc2c1nc(-c1ccccc1)n2[C@H]1O[C@@H](CO)[C@@H](O)[C@H]1O`, the activity, negative = inhibition was 9.27% [at 11.4 µM]. On the same count and under the same terms, in the case of `C[C@@H](C(=O)O)c1ccc(C[C@@H]2CCCC2=O)cc1` it was -13.5%; in that of `Cc1cc(C2(c3cc(C)c(O)c(C(=O)O)c3)OS(=O)(=O)c3ccccc32)cc(C(=O)O)c1O`, 14.9% [at 11.4 µM]; in that of `COc1ccccc1-c1nc(NCCN2CCOCC2)c2ccccc2n1`, 14% [at 2.29 µM]. As for `Cc1cccc(-c2noc(-c3cc4ccccc4oc3=O)n2)c1`, the “activity, negative = inhibition” value is -11.5%. On the same count and under the same terms, next, `O=C(CN1CCN(C2CCCCC2)CC1)NCCC1=CCCCC1`: 3.24%; `O=C(NNS(=O)(=O)c1ccccc1)c1cccnc1`: 2.91% [at 11.4 µM].

`Cc1cc(NC(=O)c2ccc(S(=O)(=O)Nc3ccccc3)cc2)no1`: the AC50 is 2.24 µM (active). Consider `Cc1ccc(-n2c(C)cc(C(=S)N3CCOCC3)c2C)cc1C`, for which the AC50 is 11.2 µM (active). The same measure, in the same setting: next, `Cc1ccc(-c2nnc(-c3ccc(NC(=O)c4cccs4)cc3)o2)cc1`: 5.01 µM (active). On to `S=C1N[C@H](c2ccccc2)N[C@H](c2ccccc2)S1`, for which the AC50 was 2 µM (active).

As to `COC(=O)c1ccc(N2CCN(CC(=O)c3ccc(-c4ccccc4)cc3)CC2)c([N+](=O)[O-])c1`, the AC50 was 5.01 µM (active).

For `O=C(NCCc1ccccc1)C(=O)NCC1(c2ccccc2)CCCC1`, the “activity, negative = inhibition” value was -15.3%. Same read-out and setting: next, `c1ccc2c(c1)c1ccccc1n2Cn1c2ccccc2c2ccccc21`: -11.7% [at 11.4 µM]; `Cc1cccn2c(=O)c3cc(C(=O)N4COCC4(C)C)n(C)c3nc12`: 26.7%. On the same count and under the same terms, next, `c1ccc2c3c([nH]c2c1)[C@@H]1[C@H]2CC[C@H]([C@H]4CCCN[C@H]42)N1CC3`: 10.6% [at 25.6 µM]. The same measure, in the same setting: next, `C[C@H](C(=O)c1ccncc1)c1ccccn1`: -11.4% [at 11.4 µM]. In the case of `Cc1ccc(C)c(-c2cc(C(=O)Nc3nccs3)c3ccccc3n2)c1`, the AC50 was 2.82 µM (active).
